# Gal4-VP16 FLuc: inhibits Gal4-VP16 luciferase reporter, ROR gamma counter-screen | Potency, µM (top dose mostly 53.6 µM), inactives show top-dose activity, negative = inhibition, hits mostly inhibitors | actives 3.5% (n = 310,000) | Drosophila S2 Gal4-VP16 UAS-luciferase, luminescence, 20 h;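 also: Gal4-VP16 expression switched on by copper sulfate through the metallothionein promoter; nearly all actives have a fitted effect of over 50% in size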
# RORg inh: blocks mouse ROR gamma transcriptional activity; Drosophila S2 Gal4-RORgamma UAS-luciferase reporter, 20 h; P51450; actives 5.4% (n = 310,000); Potency, µM (doses to about 53.6 µM), for the others: at the top dose activity change, negative = inhibition, usual class: inhibitors; also: nearly all actives have a fitted effect of over 60% in size
# Target sequence (P51450 whole entry, looked up, the tested form may be a part): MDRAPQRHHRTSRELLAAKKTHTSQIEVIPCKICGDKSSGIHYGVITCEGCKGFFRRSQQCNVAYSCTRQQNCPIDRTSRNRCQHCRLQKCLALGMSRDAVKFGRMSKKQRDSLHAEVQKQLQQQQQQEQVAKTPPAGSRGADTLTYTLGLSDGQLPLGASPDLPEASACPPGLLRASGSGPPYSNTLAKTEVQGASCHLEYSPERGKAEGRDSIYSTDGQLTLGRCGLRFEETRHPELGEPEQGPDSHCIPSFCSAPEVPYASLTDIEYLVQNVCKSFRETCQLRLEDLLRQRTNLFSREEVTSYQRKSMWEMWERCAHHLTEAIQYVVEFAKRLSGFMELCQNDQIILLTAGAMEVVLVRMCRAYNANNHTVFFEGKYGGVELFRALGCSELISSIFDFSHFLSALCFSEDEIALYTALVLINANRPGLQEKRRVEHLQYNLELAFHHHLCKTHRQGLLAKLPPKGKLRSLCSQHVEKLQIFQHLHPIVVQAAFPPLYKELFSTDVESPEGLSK
#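 Luminescence from a UAS-regulated Photinus luciferase reporter in stably transfected Drosophila Schneider cells is measured; decreased signal marks ROR gamma inhibition. Fusion expression is induced by 700 uM copper sulfate for 20 hr.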
# KinaseGlo FLuc: Kinase-Glo luciferase inhibition (counter-screen); Kinase-Glo luciferase, ATP luminescence, 8 min; Potency, µM (series often up to 38.3 µM), for inactives: top-dose activity change, negative = inhibition, actives largely listed as inhibitors; AID 1379; actives 0.28% (n = 200,000); also: nearly all actives have a fitted effect of over 60% in size
#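 Luminescence was the read-out, taken after 8-minute incubation at ambient temperature. Luciferase turned over luciferin with 10 uM ATP in imidazole pH 7.2 buffer containing KCl, MgCl2, Tween 20 and BSA.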
# Starred values were filed as active, the others as inactive; ? = inconclusive; / = no result given; [ ] = another dose, or the depositor's remark. Most compounds without a hit are left out; they make up all but 6.2% or so of the library. Calls follow the shape of the dose curve; as a rule, active = well fitted curve in the direction sought with a large enough effect; inconclusive = small, poorly fitted or top-dose-only effect, or another doubt; inactive = no such curve, though single readings can be large; an effect the other way counts as inactive or inconclusive. % is scaled to controls: 0 for no effect and ±100 for the full control effect; potency is read from the fitted curve at half-maximal effect.
SMILES,Gal4-VP16 FLuc,RORg inh,KinaseGlo FLuc
CCCCCCCC1=Cc2ccccc2C(CC(C)=O)N1C(=O)OC (stereo not given),-3%[10 µM],15%[10 µM],-9%[7.66 µM]
CC1CC(=O)c2c(cc3c(-c4c(O)cc(O)c5c(O)c6c(cc45)OC(C)CC6=O)c(O)cc(O)c3c2O)O1 (stereo not given),13µM*,5µM*,/
COC(=O)c1c(C)oc2ccc(N(C(=O)c3ccncc3)S(=O)(=O)c3ccccc3)cc12,?,-27%,0%
CC(C)(C)C1CCC2(CC1)NC(=S)N(c1ccccc1)N2 (stereo not given),16µM*,10µM*,1%
COc1ccc(NC(=S)Nc2cccc(S(=O)(=O)N3CCCCC3)c2)cc1,?,18µM*,5%
O=c1c2ccccc2[nH]c(=S)n1CCCn1ccnc1,-1%,-6%,/
Cc1cccc(NCc2ccccc2OCc2ccccc2F)c1,1%,19%,0%
COc1ccc(CNC(=O)/C=C/c2ccc(OCCCF)cc2)cc1OC,-3%,-8%,-2%
Cc1nn2c(SCC(=O)c3cccs3)cc(C(C)(C)C)nc2c1-c1ccccc1,7.1µM*,10µM*,0%
CC1=NN(c2nc3ccccc3s2)C(O)(C(F)(F)F)C1 (stereo not given),2%,?,/
CCOC(=O)c1sc(NC(=O)Nc2ccccc2)cc1C,2.5µM*,5µM*,-6%
COc1cc(OC)cc(C(=O)NCCNC(=O)c2ccccc2)c1,4%,17%,-1%
Cc1cccc(-c2nc(=S)c3c(n2Cc2ccco2)CCCC3)c1,?,11µM*,-1%
CCc1ccccc1NC(=O)CSc1nnc(-c2ccco2)n1N,7%,1%,2%
COc1ccc(CN(CCC#N)C(=S)NC(=O)c2ccccc2)cc1,0.56µM*,0.32µM*,-4%
CCOc1ccc2nnc(-c3ccc(Br)cc3)n2n1,-11%,?,4%
Cc1cccc(CN2C(=O)NC(c3ccccc3)(c3ccccc3)C2=O)c1,4%,?,/
COc1ccc(/C=N/NC(=O)c2cccc([N+](=O)[O-])c2)cc1OC(=O)c1ccc(C)cc1,?,5µM*,2%
COC[C@H]1OC=C[C@@H](OC)[C@@H]1OC,-7%,3%,3%
CCc1ccc(OCCCCCn2ccnc2)cc1,?,11µM*,/
COc1ccccc1-c1n[nH]c(=S)n1N,-2%,-29%,/
COc1ccc(OC(C)C(=O)Nc2ccc([N+](=O)[O-])cc2)cc1 (stereo not given),0%,?,1%
CCN(c1ccc(NC(=O)CCNC(=O)c2ccco2)cc1)C(C)C,-8%,19%,-4%
CC(=O)O[C@H](C(=O)O[C@@H]1C[C@@H](CCC[C@H]2O[C@H](C(=O)OC(C)C)CC[C@@H]2C)O[C@@H](CC#N)C1)c1ccccc1,3%,3%,2%
COc1ccc([N+](=O)[O-])cc1NC(=O)Cc1c(Cl)cccc1Cl,-8%,-10%,-2%
SMILES,Gal4-VP16 FLuc,RORg inh,KinaseGlo FLuc
Cc1cnn(Cc2ccccc2)c1N,-6%,5%,0%
O=C(NC(=S)Nc1ccc2[nH]ncc2c1)c1ccccc1,-25%,3%,-6%
Cn1cccc1/C=C1\SC(=Nc2ccc(O)cc2)NC1=O,7%,2%,/
COc1ccc(Br)cc1/C=N/n1c(COc2ccccc2)n[nH]c1=S,0%,?,/
Cc1cc(C)nc(NC(=O)c2ccc(C)c([N+](=O)[O-])c2)n1,2%,-17%,-2%
CCCOCCc1nnc(N)s1,-5%,0%,/
Cc1ccc2nc(CSc3nc(C)ccc3C#N)[nH]c2c1,2µM*,3.5µM*,-18%
COC(=O)C1(CO)NC(c2ccc(C)cc2)C2C(=O)N(c3ccccc3)C(=O)C21 (stereo not given),-1%,-30%,/
O=C(Cc1csc(Nc2nc(=S)[nH]c3ccccc23)n1)NCCCN1CCN(c2ccccc2F)CC1,10µM*,2µM*,-3%
O=C(Nc1nnc(C2CC2)o1)c1ccc(S(=O)(=O)N2CCc3ccccc3C2)cc1,1.8µM*,0.71µM*,4%
Cc1cccc(C(=O)NNC(=O)C23CC4CC(CC(C4)C2)C3)c1O,?,6.3µM*,/
CCC(C)N1C(=O)N(c2cccc(Cl)c2)C(C)(O)CC1(C)C (stereo not given),26%,5µM*,/
COC(=O)c1ccc2c(=O)n(Cc3ccc4c(c3)OCO4)c(=S)[nH]c2c1,3.5µM*,2.5µM*,/
O=c1[nH]c(Nc2nc3ccccc3o2)nc2c1CCCC2,10µM*,4µM*,2%
CN1C2CCC1/C(=C/c1cccn1C)C(=O)/C2=C\c1cccn1C,-13%,5%,-5%
CCCCNC(=O)NS(=O)(=O)c1ccc(NC(=O)C(NC(N)=O)C(C)CC)cc1 (stereo not given),1%,-1%,/
NC(=O)c1c(NC(=S)Nc2ccc(F)cc2)sc2c1CCCC2,-87%,10µM*,-3%
Cc1ccc(S(=O)(=O)NNC2=NS(=O)(=O)c3ccccc32)c(C)c1,-28%,10µM*,1%
COc1cccc(-c2nn(-c3ccccc3)cc2/C=C(/NC(=O)c2ccccc2)C(=O)O)c1,2%,-17%,/
O=S1(=O)NC(=NCCc2ccccn2)c2ccccc21,-3%,22%,0%
CCN(CC)c1ccc(NC2=C(Cl)C(=O)c3ccccc3C2=O)cc1,11µM*,?,?
CC(=O)O[C@@H]1CC2C(C)(C)C(=O)C=C[C@]2(C)C2CC[C@]3(C)C(=CC[C@H]3C3CO[C@@H](C(C)(C)O)[C@H](O)C3)[C@@]21C (stereo not given in full),2%,14%,-1%
Cc1ccccc1C(=O)Nc1cc(-c2cc(C(C)(C)C)oc2C)nn1C,6%,43%,/
O=C(Nc1ccccc1[N+](=O)[O-])c1cccc(N2C(=O)CCC2=O)c1,-14%,-10%,/
COc1ccc(-n2c(-c3ccco3)n[nH]c2=S)cc1,?,10%[10 µM],14%
SMILES,Gal4-VP16 FLuc,RORg inh,KinaseGlo FLuc
CN(C)c1nc(N)c([N+](=O)[O-])c(NCC2CCCO2)n1 (stereo not given),4%,-5%,/
COCC(C)N=C1NN=C(c2cc(C)n(Cc3ccccc3Cl)c2C)CS1 (stereo not given),-11%,-31%,1%
COc1ccc(OC)c(/C=N/NC(=O)c2ccc(Cn3cc([N+](=O)[O-])cn3)o2)c1,2%,12%,9%
CCC(C(=O)NCc1ccco1)n1nc(C)c2c(C)n(-c3ccccc3)nc2c1=O (stereo not given),-16%,7%,/
CCC(C)(C)n1nnnc1C(c1ccc(C)cc1)N1CCN(Cc2ccc3c(c2)OCO3)CC1 (stereo not given),-2%,-10%,-1%
NS(=O)(=O)c1ccc(NC(=S)NC(=O)C2CCCCC2)cc1,6%,0%,3%
CCOCCCNC(=O)c1cc(Nc2ccc(OC)cc2OC)nc2ccccc12,-2%,16%,/
CCCCNC(=S)NNC(=O)c1sccc1C,-22%,1.4µM*,-2%
C/C(=N\NC(=S)NC1CCCCC1)c1ccc(O)cc1,?,4.5µM*,-5%
Cc1cccc(NC(=O)CN2C(=S)NC(C)(C)CC2C)c1 (stereo not given),?,?,-3%
CC(=O)NC(c1ccccc1)c1cc(Cl)c2cccnc2c1O (stereo not given),1.1µM*,1.4µM*,/
N#Cc1cccc(-c2ccc3ncnc(NCc4cccnc4)c3c2)c1,?,-39%,-1%
CCOCCn1c(CN2CCN(C(c3ccccc3)c3ccccc3)CC2)nc2c1c(=O)n(C)c(=O)n2C,4%,-14%,/
Cc1nnc(NCCc2ccccc2)n(N)c1=O,-7%,-24%,0%
O=C(CCc1ccccc1)Nc1ncn[nH]1,1%,-5%,0%

# Assay outcomes as filed in PubChem.
